# The list is not random: actives were taken first. Their share in the collection is about 4.3%.
# Peg3 prom inh: Peg3 promoter-driven luciferase inhibitors, primary screen, cell-based, HeLa, luciferase luminescence. actives 1.7% (n = 360,000). inhibition, % at 20 µM. HeLa PEG-Prom luciferase reporter, overnight;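 active = inhibition of at least 50% at 20 µM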
# CF NFkB inh: inhibitors of PAF-induced NF-kB signaling, primary screen, cell-based, GFP fluorescence, uHTS | KKLEB NF-kB-GFP reporter, GFP fluorescence overnight | inhibition, % at 5 µM | actives 0.86% (n = 360,000) | AID 588850, 2011;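 active = at least 50% inhibition at 5 µM, scaled per plate between neutral and stimulator controls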;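 also: PAF is a Pseudomonas aeruginosa culture filtrate used as stimulus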
# CHOP inh: inhibitors of CHOP promoter induction, primary screen, cell-based, unfolded protein response, luciferase reporter | actives 3.8% (n = 220,000) | inhibition, % at 10 µM | AID 2732, 2010 | CHO-K1 CHOP-promoter luciferase, tunicamycin-induced, 15-18 h;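 active = compounds that reduced the stress-induced luciferase reporter signal by more than about 70% of percent inhibition, limit read from the data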
# HIF-2a block: HIF-2a reporter inhibitors, primary screen, luminescence, 786-0 RCC cells; 786-0 RCC cells HIF-2a reporter, luciferase luminescence, overnight; inhibition, % at 18.8 µM; actives 0.72% (n = 360,000); AID 624352, 2012;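 active = inhibition of the luminescence signal of 40% or more relative to plate controls, in a single-dose primary screen at 18.75 µM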
# KKLEB tox: cytotoxicity in KKLEB CF airway cells, primary screen, cytotoxicity control for CF NF-kB inhibitor project, cell-based, uHTS, fluorescence assay plates; activity change (cytotoxicity), % at 5 µM; KKLEB CF airway cells viability, ATPlite luminescence, overnight; stronger effect = lower value; cells stimulated with P. aeruginosa culture filtrate; actives 0.36% (n = 360,000); AID 602141, 2011;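 active = corrected activity change at or below -50% at 5 µM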
# TRPM1 prom inh: inhibitors of MITF-dependent TRPM1 promoter reporter, primary screen, cell-based, SK-MEL-5, single point, luciferase | SK-MEL-5 TRPM1 promoter luciferase, 24 h | inhibition, % at 12.5 µM | actives 0.83% (n = 330,000);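 active = mean inhibition across replicates of 60% or more, whatever share of single replicates reaches that level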
# Mdm2 MdmX conf: retested Mdm2-MdmX interaction blockers, confirmation, cell-based, luminescence, single concentration, set 2 | shares compounds with HIF-2a block | SaOS-2 split-luciferase Mdm2/MdmX complementation | inhibition, % at 8 µM | actives 99% (n = 740) | AID 504601, 2011;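 active = mean inhibition of the luminescence signal across two replicates at or above 26 percent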
# HIF-2a inh conf: HIF-2a reporter inhibitor retest, confirmation, luminescence, 786-0 RCC cells; AID 651580, 2012; actives 56% (n = 1,800); shares compounds with HIF-2a block; inhibition, % at 18.8 µM; HIF-2a luciferase reporter luminescence, overnight;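 active = mean inhibition across four replicates of at least 40 percent at the single tested concentration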
# HIF-1a counter: HIF-1a luciferase reporter signal reduction – MiaPaCa-2 cells, single concentration, counter-screen for HIF-2a inhibitor project, confirmation; inhibition, % at 18.8 µM; actives 72% (n = 1,800); MiaPaCa-2 HIF-1a luciferase reporter, desferoxamine, overnight; shares compounds with HIF-2a block; AID 651589, 2012;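 active = mean inhibition of the reporter signal across four replicates at the single tested dose of 50% or more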
# Hits are given with their value; 0 = inactive; ? = inconclusive; - = not tested or not shown.
SMILES,Peg3 prom inh,CF NFkB inh,CHOP inh,HIF-2a block,KKLEB tox,TRPM1 prom inh,HIF-2a inh conf,HIF-1a counter,others
CN(Cc1ccccc1)C(=O)c1cccc(NC(=O)Cc2ccc(NC(=O)C3CCCN(C(=O)C4CCCCC4)C3)cc2)c1 (stereo not given),0,0,-,0,0,0,-,-,
COC(=O)c1ccc(COc2ccccc2/C=C(\C#N)C(=O)Nc2c(C)cccc2C)cc1,62,0,0,46,0,0,45,82,
CC(C)NC(=O)c1cc(-c2ccc(F)cc2OC(C)C)n[nH]1,0,0,-,0,0,-,-,-,
CC(C)NC(=O)Cn1c(SCC(=O)N2c3ccccc3CC2C)nc2ccccc21 (stereo not given),0,0,0,0,0,0,-,-,
C=CCOc1cccc(C(=O)/C=C2/C(=O)Nc3ccccc32)c1,85,86,-,59,-52,0,59,105,
O=C1NC2c3c(I)sc(I)c3C(=O)C2O1 (stereo not given),105.9,0,-,52.6,0,0,0,0,
CCOC(=O)C1=CNS(=O)(=O)NC1CCc1ccccc1 (stereo not given),0,0,-,0,0,0,-,-,
CC(NC(=O)Nc1ccc(Cl)cc1)c1ccccc1 (stereo not given),0,0,-,0,0,0,-,-,
Cc1ccc(OCC(=O)Nc2ccc(N3CCN(C(=O)c4ccco4)CC3)cc2)cc1,0,0,0,0,0,0,-,-,
Cc1cc(N)c2cc(NC(=O)/C=C/c3ccccc3Cl)ccc2n1,103.8,0,0,96.3,0,99.9,95.4,107.7,Mdm2 MdmX conf=103.0
COc1ccc(-c2cc3c(=O)n(CC(=O)Nc4ccc(Cl)cc4)ncn3n2)cc1,0,0,-,0,0,0,-,-,
N#CCc1ccc(NC(=O)/C=C/c2ccc([N+](=O)[O-])o2)cc1,106,0,0,65,0,100,48,105,
Cc1ccc(C(=O)NC(=S)Nc2ccc(-c3cc4ccccc4oc3=O)cc2)c(C)c1,0,0,95,81,0,0,76,56,
C/C(=N\NC(=O)c1cccc(Br)c1)c1ccccn1,0,0,-,0,0,0,-,-,Mdm2 MdmX conf=83
Cc1cc(C)nc(Nc2nc(C(N)Cc3ccccc3)cs2)n1 (stereo not given),0,0,-,0,0,-,-,-,
C[C@@H]1CC=C[C@H]2[C@H]1C(=O)N(Cc1ccccc1)[C@H]2c1ccc2ccccc2c1,0,0,0,44,0,0,0,52,
CCCc1cc(=O)[nH]c(SCC(=O)N2N=C(c3ccc(Cl)cc3)CC2c2ccco2)n1 (stereo not given),0,0,0,40,0,0,0,82,
COc1ccccc1-c1c(-c2ccc(OCC(=O)NN)cc2O)n[nH]c1C(F)(F)F,0,0,0,0,0,0,-,-,
CSCC[C@@H](CO)NC(=O)[C@H]1O[C@@H](n2ccc(N)nc2=O)[C@H](O)[C@@H]1O,0,0,-,0,0,-,-,-,
CCOC(=O)C1CCN(C(=O)COC(=O)/C=C/c2cccc(OC)c2OC)CC1,0,0,-,0,0,0,-,-,
O=C(CN(Cc1ccccc1)C(=O)CCl)c1cccc(Br)c1,0,61,-,0,-67,0,-,-,Mdm2 MdmX conf=103
O=C(CN1C(=O)c2ccc([N+](=O)[O-])cc2C1=O)NCc1ccc(C(=O)O)cc1,0,0,-,0,0,0,-,-,
COc1ccc(OC)c(NC(=O)c2nc(S(=O)(=O)Cc3ccccc3)ncc2Cl)c1,106,89,-,89,-105,95,99,104,Mdm2 MdmX conf=103
COc1ccc(-n2c(CNc3ccc(C)cc3)nnc2SCC(=O)Nc2nc(-c3ccccc3)cs2)cc1,0,0,0,0,0,0,-,-,
Cc1cc(SC#N)cc(C)c1NC(=O)CCl,0,0,0,46,0,0,54,0,
SMILES,Peg3 prom inh,CF NFkB inh,CHOP inh,HIF-2a block,KKLEB tox,TRPM1 prom inh,HIF-2a inh conf,HIF-1a counter,others
Cc1cc(C)c(-c2c(O)c3cccnc3n(C)c2=O)c(C)c1,0,0,-,0,0,-,-,-,
Cc1nn(-c2ccccc2Cl)c(Cl)c1/C=N/Nc1cccc(C(=O)O)c1,0,0,0,58,0,69,52,0,
COc1ccc(Br)cc1C(C[N+](=O)[O-])c1c(N)n(C)c(=O)n(C)c1=O (stereo not given),68,0,0,58,0,80,0,86,
CC(=O)/C=C1/C(=O)Nc2ccccc21,0,0,0,40,0,0,49,0,
Cc1ccc(CN(C)C(=O)CCc2nc3sc4c(c3c(=O)[nH]2)CCCC4)o1,0,0,-,0,0,0,-,-,
COc1ccc(Oc2c(Cl)cnn(-c3ccc(Cl)c(Cl)c3)c2=O)cc1,65,0,0,84,0,?,0,104,
O=C(Nc1ccc(Cl)cc1)c1cc2c(cc1O)[nH]c1ccccc12,54,67,77,0,-63,0,-,-,Mdm2 MdmX conf=102
CCOc1c(Br)cc(CNc2ccc3c(c2)OCCO3)cc1OC,0,0,0,43,0,0,0,77,
Cc1ccccc1OCCC(=O)OCC(=O)c1c(N)n(CC(C)C)c(=O)n(C)c1=O,0,0,-,0,0,0,-,-,
COc1cc(/C=C/C(=O)c2ccc(NS(=O)(=O)c3ccc(C)cc3)cc2)cc(OC)c1O,65,0,0,54,0,67,64,104,
CCC(=O)Nc1ccc(C(=O)Cn2ncc(Cl)c(Cl)c2=O)cc1,106,0,0,90,0,?,0,105,
COc1ccc(NC(=O)NCCCCc2ccccc2)c(OC)c1,0,0,-,0,0,0,-,-,
COc1ccc(N2CCN(CCNC(=O)c3ccc4c(c3)[nH]c(=S)n3c5ccccc5nc43)CC2)cc1,84,0,0,0,0,0,-,-,Mdm2 MdmX conf=99
O=[N+]([O-])c1ccc(-c2cnc3ccccc3n2)cc1,0,0,-,0,0,0,-,-,
COc1ccc2ccccc2c1/C=N/NC(=O)c1cccc([N+](=O)[O-])c1,0,0,-,0,0,0,-,-,
O=C(Cn1ncc(Cl)c(Cl)c1=O)NC(=O)NC1CCCCC1,89.3,90.5,-,84.2,-64.3,115.2,91.7,105.6,Mdm2 MdmX conf=101.5

# Compound activity (PubChem BioAssay)
